From PubChem BioAssay
KB-3-1 cytotox: KB-3-1 parental cell cytotoxicity | KB-3-1 viability, CellTiter-Glo ATP luminescence, 72 h | Potency, µM (series often up to 46.1 µM), most hits filed as cytotoxic | actives 1.4% (n = 400,000); note: nearly all actives have a fitted effect of over 60% in size
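Cytotoxicity in the drug-sensitive parental line KB-3-1 was scored as loss of CellTiter-Glo luminescence following 72 h incubation with compound. Values come from curve fitting of normalized concentration-response data.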
RORg inh: ROR gamma (mouse) transcription inhibition; P51450; Drosophila S2 Gal4-RORgamma UAS-luciferase reporter, 20 h; Potency, µM (series often up to 53.6 µM), usual class: inhibitors; actives 5.4% (n = 310,000); note: nearly all actives have a fitted effect of over 60% in size
Target sequence (P51450 whole entry, looked up, the tested form may be a part): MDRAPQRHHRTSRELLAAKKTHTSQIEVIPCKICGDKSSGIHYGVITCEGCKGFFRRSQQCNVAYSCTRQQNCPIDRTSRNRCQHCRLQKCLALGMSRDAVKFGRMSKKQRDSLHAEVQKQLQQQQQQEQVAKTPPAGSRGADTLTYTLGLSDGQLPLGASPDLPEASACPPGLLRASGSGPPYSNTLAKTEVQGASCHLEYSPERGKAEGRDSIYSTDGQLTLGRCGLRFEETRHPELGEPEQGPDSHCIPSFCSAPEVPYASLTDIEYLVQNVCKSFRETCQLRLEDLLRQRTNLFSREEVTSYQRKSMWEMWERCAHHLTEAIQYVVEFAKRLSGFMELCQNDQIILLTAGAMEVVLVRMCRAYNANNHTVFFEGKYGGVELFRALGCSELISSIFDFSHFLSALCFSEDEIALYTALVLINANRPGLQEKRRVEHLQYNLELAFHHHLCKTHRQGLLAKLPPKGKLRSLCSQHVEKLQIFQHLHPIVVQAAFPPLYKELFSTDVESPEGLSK
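In this cell-based reporter format, copper sulfate (700 uM final) drives Gal4–ROR gamma fusion expression from a metallothionein promoter in Drosophila Schneider cells; compounds preincubated 1 hr, reporter read after 20 hr at ambient temperature.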
SW480 rereplic: inducers of DNA re-replication in SW480 colon cancer cells; actives 1.8% (n = 340,000); Potency, µM (series often up to 46.1 µM), hits mostly activators; SW480 DNA re-replication, Hoechst DNA content imaging, 48 h; note: nearly all actives have a fitted effect of over 55% in size
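Image-based read-out: total Hoechst fluorescence of nuclei (405 nm excitation, 500-530 nm emission), with hits raising the fraction of high-intensity nuclei. SW480 colon cells incubated 48 hr with compounds at 37 C.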
KB-V1 MDR tox: KB-V1 MDR subline cytotoxicity; AID 1347076; Potency, µM (top dose mostly 46.1 µM), usual class: cytotoxic; actives 3.4% (n = 400,000); KB-V1 MDR cells viability, CellTiter-Glo, 72 h; note: nearly all actives have a fitted effect of over 60% in size
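Cytotoxicity via CellTiter-Glo luminescence after 72 h compound exposure at 37 degrees C. Cells: drug-selected KB-V1 line, DMEM phenol-red free plus 10% FBS. Compounds tested at multiple concentrations; normalized data fitted to concentration-effect curves.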
MCF10A rereplic: induces DNA re-replication in MCF 10a normal breast cells | MCF 10A DNA re-replication, Hoechst nuclear intensity, 48 h | Potency, µM (top dose mostly 46.1 µM), most hits filed as activators | actives 2.9% (n = 350,000) | AID 624296; note: nearly all actives have a fitted effect of over 50% in size
VP16 counter: counter-screen for ROR gamma inhibitors: Gal4-VP16 reporter | Drosophila S2 Gal4-VP16 UAS-luciferase, luminescence, 20 h | Potency, µM (top dose mostly 53.6 µM), usual class: inhibitors | actives 3.5% (n = 310,000);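 note: Gal4-VP16 expression switched on by copper sulfate through the metallothionein promoter; nearly all actives have a fitted effect of over 50% in size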
A number is an active result; n = inactive; u = inconclusive; x = no result shown; [ ] = remark or other dose. In the library only some 10% were active in any assay of this set; here they are far more common. Calls come from the whole dose curve; as a rule, active = well fitted curve in the direction sought with a large enough effect; inconclusive = small, poorly fitted or top-dose-only effect, or another doubt; inactive = no such curve, though single readings can be large; an effect the other way counts as inactive or inconclusive.

SMILES | KB-3-1 cytotox | RORg inh | SW480 rereplic | KB-V1 MDR tox | MCF10A rereplic | VP16 counter
CCOC(=O)c1c(C)[nH]c(C2=NNC(=NC3CC3)SC2)c1C | n | u | n | n | n | u
COc1ccc(-n2c(=S)[nH]c3cc(C(=O)N4CCN(c5ccccc5)CC4)ccc3c2=O)c(OC)c1 | n | u | n | u | n | 13µM
O=C(c1ccccc1)c1ccc(OCC(O)CN2CCN(S(=O)(=O)N3CCCCC3)CC2)cc1 (centres undefined) | 23µM | n | n | 2.1µM | n | n
Cc1cc(C)c(Cn2c3ccccc3c3cnn(CC(=O)N4CCCCCC4)c(=O)c32)c(C)c1 | n | x | x | n | x | x
O=C(NCC(=O)N1CC=C(c2ccccc2)CC1)c1ccccc1Br | u | n | n | u | 8.2µM | n
Cc1ccc(NC(=O)Cn2c(=O)n(CCC(=O)NCc3ccccc3Cl)c(=O)c3ccccc32)c(C)c1 | n | x | x | u | x | x
Cc1ccc2nccc(/C=C/c3ccc(N(C)C)cc3)c2c1 | u | x | x | 18µM | x | x
CCOc1ccc(S(=O)(=O)N2CCN(c3cccc(C(F)(F)F)c3)CC2)cc1OCC | n | x | x | n | x | x
COC(=O)CC(=O)CSc1nc2c(cc1C#N)CCCCC2 | n | u | n | n | u | n
CCC(=NC)C1=C(O)CC(c2ccccc2)CC1=O (centres undefined) | n | n | n | n | n | n
Cc1ccc(N(Cc2ccc([N+](=O)[O-])cc2)C(=O)c2ccco2)cc1C | n | n | n | 10µM | n | u
Cc1cc(C)cc(OC(=O)CS(=O)c2ccc(C(F)(F)F)cc2[N+](=O)[O-])c1 (centres undefined) | u | u | u | u | 12µM | u
COc1ccc(OC)c(CNC(=O)c2cc(S(=O)(=O)N3CCC(C)CC3)cn2C)c1 | n | x | x | u | x | x
O=[N+]([O-])c1ccccc1/C=C/c1ccnc2ccccc12 | u | x | x | n | x | x
CCS(=O)(=O)Nc1ccc(C2=NN(C(=O)c3ccco3)C(c3ccco3)C2)cc1 (centres undefined) | 3.7µM | x | u | u | 9.2µM | x
Clc1ccccc1-c1nnc2sc(-c3ccncc3)nn12 | n | u | n | n | n | n
Oc1ccc(Cl)cc1Nc1nc(NCC2CCCO2)c2ccccc2n1 (centres undefined) | n | x | u | n | 23µM | x
CS(=O)(=O)N(Cc1ccc(F)cc1)Cc1nc2ccccc2c(=O)[nH]1 | n | n | n | n | n | n
O=C(Nc1cc(S(=O)(=O)N2CCOCC2)ccc1N1CCCCC1)c1ccccc1 | n | x | n | 5.17µM | n | x
CCc1ccc(-n2c(=O)c3c4c(sc3n(CC(=O)N3CCCCC3CC)c2=O)CCC4)cc1 (centres undefined) | n | x | x | n | x | x
COc1ccc(NC(=O)c2cc(C3CCCCN3S(=O)(=O)Cc3ccccc3)on2)cn1 (centres undefined) | n | x | x | n | x | x
COc1cccc(/C=N/n2c(N)c(S(=O)(=O)c3cccs3)c3nc4ccccc4nc32)c1OC | u | n | 12µM | u | 3.7µM | n
CCc1ccccc1NC(=O)c1cc(S(=O)(=O)N2CCc3ccccc32)cn1C | n | n | n | n | n | n
O=C(NCCCCCCNC(=O)c1ccc(Br)s1)c1ccc(Br)s1 | u | u | n | 3.26µM | n | n
COc1ccc(-c2nc3cc(NC(=S)NC(=O)Cc4ccccc4)ccc3o2)cc1 | n | 4.5µM | n | n | u | 2.5µM
SMILES | KB-3-1 cytotox | RORg inh | SW480 rereplic | KB-V1 MDR tox | MCF10A rereplic | VP16 counter
O=c1c2ccccc2[nH]c(=S)n1CCC1=CCCCC1 | n | 1.58µM | n | n | n | 1.41µM
OCCN1CCN(Cc2cc(Br)cc(Br)c2O)CC1 | n | n | n | u | n | n
Cc1cc(/C=N/O)c(C)n1-c1ccccc1 | n | n | n | n | n | n
CCOC(=O)c1c(-c2ccccc2Cl)csc1NC(=O)c1cc(S(=O)(=O)N2CCOCC2)ccc1C | n | n | n | 10.3µM | u | n
Cc1cc(C)c(NC(=S)NCCCSC2CCCCC2)c(C)c1 | n | 2µM | n | u | u | u
COc1ccc(/C=N/NC(=O)COc2ccccc2-c2ccccc2)cc1 | 1.2µM | u | 0.92µM | 0.82µM | 0.82µM | u
CCOC(=O)C1=C(C)NC(C)=C(C(=O)OCC)C1C(=O)OCC(=O)NCc1ccccc1 | u | x | n | u | n | x
O=C(Nc1ccccc1-c1nnc(SCc2ccccc2Cl)o1)c1ccccc1 | n | n | n | 15µM | u | n
COc1cc(NC(=O)CSc2nnc3n2C(C)(C)Cc2ccccc2-3)cc(OC)c1 | n | n | n | n | n | n
CCCc1cc(Nc2ccccc2OCC)n2ncnc2n1 | n | 11.2µM | n | u | n | u
O=C(CCc1ccc(O)c(O)c1)NNC(=S)Nc1ccc(Br)cc1Cl | n | 11µM | n | n | n | u
Cn1c(=O)c2sccc2n2c(CCC(=O)NCc3ccccc3)nnc12 | n | x | x | n | x | x
Cc1ccc(/C=C2\CC(C)CC3=C2NC(=S)NC3c2ccc(C)cc2)cc1 (centres undefined) | n | 3.16µM | n | n | u | u
CC(=O)Nc1ccc(-c2ccnc3c2CC(C(=O)NCC2CC2)O3)cc1 (centres undefined) | u | x | x | n | x | x
OCCN1CCN(c2nc(NCc3ccco3)c3ccccc3n2)CC1 | n | n | u | n | u | n
O=S(=O)(NCCc1ccccc1)c1cccc2nsnc12 | n | n | u | u | 5.2µM | n
COCCNC(=O)C1(C)CCCN(CC(=O)c2ccc(OC)cc2)C1 (centres undefined) | n | x | x | n | x | x
O=C(NC(=S)Nc1ccccc1N1CCCCC1)c1ccccc1 | n | 1.4µM | n | n | u | 7.9µM
CCOc1ccc(-c2nnc3sc(-c4ccccc4OC)nn23)cc1 | n | x | n | n | n | x
CCOc1ccccc1CNC(=O)CCCn1nc(C)c2sc3ccccc3c2c1=O | n | x | x | n | x | x
CCCCc1nc(Cl)c(C#N)c2c1CSC(C)(C)C2 | n | u | u | n | 23.1µM | n
COc1ccc(OC)c(C2CC(=O)Nc3c2c(=O)n(C)c2ncnn32)c1 (centres undefined) | n | x | x | n | x | x
O=C(Cn1cnc2sc3c(c2c1=O)CCCC3)NCC(=O)Nc1c(F)cccc1F | n | n | 16µM | n | n | n
O=C(NCCN1CCCCC1)c1ccc(I)cc1 | x | n | x | x | x | n
CCN(CC)S(=O)(=O)c1ccc(Cl)c(NC(=O)COC(=O)c2ccc(O)cc2)c1 | n | n | n | n | n | n
O=C(O)c1cccc(NC(=S)NCc2ccccc2)c1 | n | n | n | n | n | n
COc1ccccc1NC(=O)C1=C(C)Nc2nc(SCc3ccccc3)nn2C1c1cccc(O)c1 (centres undefined) | n | x | x | n | x | x
CCCc1nc2ccc(Cl)cn2c1Cc1ccsc1 | n | x | x | n | x | x
